Test results as given in the supplement of paper PMC3334620.
Over roughly 33,000 sequences, “E-score (-0.5 to 0.5)” has its median near -0.015; the highest 2% begin near 0.3. The full list was thinned out, with the highest values kept by preference.

Each sequence was assayed against T1, Abf1 (UniProt P14164) (assay: PBM E-score (8-mer binding enrichment) (E-score (-0.5 to 0.5)); higher = stronger / more preferred TF binding). Conditions: protein concentration: 200 nM; construct: GST-full length.
T1 sequence: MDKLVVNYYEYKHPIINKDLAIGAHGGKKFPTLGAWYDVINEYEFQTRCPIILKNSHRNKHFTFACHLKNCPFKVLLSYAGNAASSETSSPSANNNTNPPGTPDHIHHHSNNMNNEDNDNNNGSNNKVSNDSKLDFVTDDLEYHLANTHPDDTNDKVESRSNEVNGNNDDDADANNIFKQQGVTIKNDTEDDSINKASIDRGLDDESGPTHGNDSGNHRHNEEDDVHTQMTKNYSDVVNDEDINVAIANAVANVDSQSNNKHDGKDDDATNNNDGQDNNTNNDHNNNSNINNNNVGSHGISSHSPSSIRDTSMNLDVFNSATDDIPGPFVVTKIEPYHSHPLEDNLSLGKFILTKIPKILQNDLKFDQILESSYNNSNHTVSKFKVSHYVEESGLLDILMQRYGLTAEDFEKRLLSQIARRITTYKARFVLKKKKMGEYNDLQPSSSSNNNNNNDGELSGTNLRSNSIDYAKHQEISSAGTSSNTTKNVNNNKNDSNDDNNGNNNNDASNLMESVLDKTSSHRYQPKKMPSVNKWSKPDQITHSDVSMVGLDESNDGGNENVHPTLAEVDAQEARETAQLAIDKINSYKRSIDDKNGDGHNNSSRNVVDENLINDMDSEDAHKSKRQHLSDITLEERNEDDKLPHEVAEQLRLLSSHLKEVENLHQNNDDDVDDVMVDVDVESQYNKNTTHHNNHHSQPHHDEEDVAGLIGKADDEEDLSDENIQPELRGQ
Outline: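 For each ungapped eight-base word taken together with its reverse complement, the Universal PBM Analysis Suite assigned an E-score. Binding data came from GST-tagged yeast transcription factors, applied at about 100-200 nM, on universal all-10-mer Agilent arrays made double-stranded by primer extension. Fluorescent anti-GST marked bound protein, and scans were normalised with masliner.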

Sequence | PBM E-score
AAGGATGC | -0.213
CTGTCTGC | -0.243
ATATCACG | 0.401
GGTGATGA | 0.34
AGTACGGA | 0.118
AGTACGAC | 0.18
ATATCGTC | 0.336
GTGATAAA | 0.412
GTGATGAA | 0.207
ATACGATG | 0.261
GTCACTAA | 0.393
AGCACTTC | 0.0874
AACACTGA | -0.142
ATCATGAA | 0.121
GTCGTGTA | 0.239
ATCAGCGA | -0.0614
AGTGATCG | 0.239
AGTACATA | 0.0814
AGAAGGCG | -0.119
ATCATACA | 0.236
ACCGTCAG | 0.0392
GCCACGAA | 0.0988
CAACGATC | 0.103
GCACACAA | -0.00644
GGATGAAA | 0.128

Sequence | PBM E-score
AAAACGAT | 0.326
GAGCCCCC | -0.283
GCTTCGTA | 0.313
ACGAAGTA | 0.169
AAGTGAAA | -0.0619
CACACGAA | 0.341
GATGTCCC | 0.209
ACGCACAT | -0.00733
CGTGTCAC | 0.327
AGCGATAC | 0.202
GGCGGAGA | -0.00874
CGGACGAG | 0.191
AGACATAA | -0.0415
AACGTGAG | 0.0297
GCCCCTTA | -0.138
AAAATGAT | 0.387
TCATGGGA | -0.042
AATGTCGG | -0.0313
ACCAAGCT | -0.00876
ATATCACC | 0.438
TCATATGA | 0.101
CCCGTATA | 0.289
AAGGCGGC | -0.00603
GTAAGTGA | 0.208
AGAGTGAC | 0.288

Sequence | PBM E-score
ATGTGATA | 0.291
CACTTTGC | 0.137
ACCATAGA | -0.0622
AATGTCAC | 0.416
GTTTCGTA | 0.26
CCATACGG | 0.281
CGAGGTGA | 0.129
ACTTGTCT | -0.0797
ATGATCCA | 0.0885
CTTAGCGA | 0.0369
CATTTATC | 0.222
CGAGACTC | 0.0667
AGTGACAT | 0.43
GCCGTACC | 0.356
CCGGTTCC | -0.286
ATGACTGA | -0.0877
AGCTACAA | -0.101
ATCGTGTA | 0.376
TATTGACA | -0.0437
CGAATGAA | -0.164
CCACCTAC | -0.011
ATTTATCC | 0.317
AGGCGTTC | -0.191
AGTCGTGC | 0.0998
AAGTCACG | 0.268

Sequence | PBM E-score
AATGTCGT | 0.302
CGGTGATC | 0.214
ACATGATC | 0.292
CTTCGACC | -0.0331
ATCACGGC | 0.35
CATGATGG | -0.191
GCGTACAC | 0.0451
CGTATGAG | 0.189
CATCACGA | 0.0436
GTATGACA | 0.176
CGCATCAA | 0.081
ATTTTCCG | 0.1
AACGATAT | 0.385
ATCTGTCA | 0.212
AGTTACGG | 0.0796
CGCTCACA | -0.0723
AAAAGGCT | -0.0975
GTTCACGA | 0.3
GCCATAGC | -0.055
ACTTACCT | -0.165
TGATGAAA | 0.0461
ACAATGAC | 0.107
AGTTCGTC | 0.164
GGCGTACA | 0.0819
GTGACCAC | 0.175

Sequence | PBM E-score
CCGTACCC | 0.267
AGATGCTC | 0.0161
ACAGCTCT | -0.248
TGGTGGAA | -0.0333
AGACGACG | 0.235
ATGAAGAG | 0.0548
ATACGGTC | 0.26
CACGTCTA | 0.166
AAATTCGT | 0.328
CAGAGTAG | -0.205
ATCATAAA | 0.303
AGGCCTTG | -0.302
CCTTACAC | -0.0587
AGCTCGTA | 0.149
TAACGATA | 0.36
GTTTATTA | 0.0803
ATCACTGA | 0.205
AGTCAGCC | -0.181
CGTGTAAA | 0.314
AGGGGACA | -0.0441
GTGGTCAA | 0.0649
CGTTTATA | 0.196
AAATATCC | 0.0659
AACTAGAG | -0.159
AGTACTCA | -0.0128

Sequence | PBM E-score
AATGGTCC | -0.0212
ACACGACA | 0.368
ATAAATAA | 0.246
GATCACCA | 0.308
AATGATCG | 0.232
AAGAATGA | 0.293
CGCCCGCG | -0.0644
GTACGTAA | 0.343
GAACAATC | 0.0605
GATTGGGA | -0.197
CAATATTG | 0.0635
AGACCGAC | -0.00992
ACGTGACG | 0.201
AAGTGATG | 0.314
GGACGACA | 0.299
CGAGCGGC | -4e-05
ACCCGTAG | -0.248
CACTAGCC | 0.144
AGATCATG | 0.262
CCCCTGGA | -0.17
TCCTACGA | 0.347
CTCGCGAC | 0.238
AAGGCTTA | -0.214
AGGTAATG | 0.0091
AAACAACG | 0.0689

Sequence | PBM E-score
CCTGACAG | -0.0556
CGTTACAG | -0.0224
AATGGGTG | -0.0386
GAACTTAC | 0.0577
CTCACTAA | 0.129
GCACCGTA | 0.0841
CAGCAGGA | -0.0545
CATGTACG | 0.319
CTACGTCA | 0.146
ATCCCGTA | 0.215
GCGATAAA | 0.241
CTGACACC | -0.0573
CGAGAGAA | 0.0467
GTTTTCTA | -0.0572
AAGATAAT | 0.0926
ATGATCTC | 0.296
CCGTACGA | 0.451
CGTTCGTC | 0.358
CGATCACC | 0.0211
CTCAAAAG | -0.0587
CGGCAGAG | -0.193
ATAGTGAA | 0.0719
